Activity calls are given as the source filed them. Calls come from the whole dose curve; as a rule, active = well fitted curve in the direction sought with a large enough effect in the repeat runs; inconclusive = weak or mixed curves; inactive = flat fitted curve, though single readings scatter.
assay: qHTS assay to test for compound auto fluorescence at 590 nm (red) in HepG2 cells (AID 720674); details: HepG2 autofluorescence, red 540/590 nm, 1 h; series mostly up to 91.3 µM; fluorescence, relative to Rose Bengal: at the top concentration
Method in brief: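 Seeding: 2,000 HepG2 cells/well, MEM/10% FBS, overnight 37 C. Dosing: compound vs DMSO. Incubation: 1 hr, 37 C, 5% CO2. Read: fluorescence 540 ex/590 em, Rose Bengal sodium as red reference.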
% is set by controls: 0 for no effect and ±100 for the full control effect.

Compound | fluorescence, relative to Rose Bengal | outcome
CCOC(=O)C(C)(C)C | -0.545% (inactive) | –
CCCCC(CC)C(=O)OC(C)C (stereo not given) | -0.0993% (inactive) | –
CCCCC[Si](OCC)(OCC)OCC | -0.108% (inactive) | –
CCCCC(=O)N(C)C | -0.0222% (inactive) | –
C[CH2][Ge]([Cl])([CH2]C)[CH2]C | -0.0097% [at 95.7 µM] (inactive) | –
Cc1nc([N+](=O)[O-])cn1-c1ccc([N+](=O)[O-])cc1 | 0.103% [at 46 µM] (inactive) | –
Cc1cccc(Nc2ccncc2S(=O)(=O)NC(=O)NC(C)C)c1 | -0.554% [at 18.6 µM] (inactive) | –
N#CCCOCCOCCC#N | -0.0046% (inactive) | –
CC(C)COC(=O)CCCCC(=O)OCC(C)C | 0.0586% (inactive) | –
CCc1nccnc1C | -0.0327% (inactive) | –
Cc1ncc([N+](=O)[O-])n1CC(O)CCl (stereo not given) | -0.0192% [at 18.6 µM] (inactive) | –
CCOc1ccc(NC(=O)OC(C)C)cc1OCC | -0.0408% (inactive) | –
COc1cccc2sc(N)nc12 | -0.0149% (inactive) | –
C[C@H](CCC(=O)O)[C@H]1CC[C@H]2[C@@H]3[C@H](O)C[C@@H]4C[C@H](O)CC[C@]4(C)[C@H]3C[C@H](O)[C@]12C | – | inactive
NCCc1ccn[nH]1 | 0.0089% [at 18.6 µM] (inactive) | –
O=P(O)(O)OCC(O)CO (stereo not given) | -0.27% [at 46 µM] (inactive) | –
CCC1Nc2cc(Cl)c(S(N)(=O)=O)cc2S(=O)(=O)N1 (stereo not given) | 0.0077% [at 46 µM] (inactive) | –
O=C(/C=C/c1ccccc1)NCCO | -0.486% [at 46 µM] (inactive) | –

Compound | fluorescence, relative to Rose Bengal | outcome
CCC(C)N (stereo not given) | -0.0112% (inactive) | –
CNC(=O)C(c1ccccc1)c1ccccc1 | 0.0295% (inactive) | –
CCCOCCOCCOCCO | -0.731% (inactive) | –
O=[Si]=O | 0.0122% (inactive) | –
C=CCOc1c(Br)cc(C(C)(C)c2cc(Br)c(OCC=C)c(Br)c2)cc1Br | 0.0202% [at 46 µM] (inactive) | –
CCCCOC(=O)[C@@H](C)Oc1ccc(Oc2ccc(C(F)(F)F)cn2)cc1 | 0.298% (inactive) | –
CCC(C)(CCC(C)C)C(=O)[O-].CCC(C)(CCC(C)C)C(=O)[O-].[Zn+2] (stereo not given) | -0.217% (inactive) | –
CC(=O)OCC(=O)[C@@]1(O)[C@H](OC(C)=O)C[C@H]2[C@@H]3CCC4=CC(=O)C=C[C@]4(C)[C@@]3(F)[C@@H](O)C[C@@]21C | -0.172% [at 46 µM] (inactive) | –
CC(C)COC(=O)COc1ccc(Cl)cc1Cl | -0.194% (inactive) | –
CC(=O)c1ccc(OCC(=O)N2CCCCC2)cc1 | 0.025% [at 46 µM] (inactive) | –
CN=C(NC#N)NCCSCc1csc(N=C(N)N)n1 | 0.0032% [at 46 µM] (inactive) | –
C[Si]1(C)N[Si](C)(C)N[Si](C)(C)N1 | 0.0382% (inactive) | –
Cc1ccccc1C | -0.213% [at 95.7 µM] (inactive) | –
O=c1cc(O)c(Cl)c[nH]1 | -0.168% [at 46 µM] (inactive) | –
CCC(CO)CO | -0.407% (inactive) | –
COC(/C=C(\C)CCC=C(C)C)OC | 0.0514% (inactive) | –
CC(C)(CO)[C@@H](O)C(=O)NCCCO | 0.092% [at 46 µM] (inactive) | –

assay: qHTS assay to test for compound auto fluorescence at 535 nm (green) in HepG2 cells (AID 720675); details: green autofluorescence 485/535 nm, 1 h; series mostly up to 91.3 µM; fluorescence, % of fluorescein control: at the top concentration

Compound | fluorescence, % of fluorescein control | outcome
CCOC(=O)C(C)(C)C | 0.0593% (inactive) | –
CCCCC(CC)C(=O)OC(C)C (stereo not given) | 0.0614% (inactive) | –
CCCCC[Si](OCC)(OCC)OCC | 0.0067% (inactive) | –
CCCCC(=O)N(C)C | -0.0115% (inactive) | –
C[CH2][Ge]([Cl])([CH2]C)[CH2]C | 0.0614% [at 95.7 µM] (inactive) | –
Cc1nc([N+](=O)[O-])cn1-c1ccc([N+](=O)[O-])cc1 | 0.0342% [at 46 µM] (inactive) | –
Cc1cccc(Nc2ccncc2S(=O)(=O)NC(=O)NC(C)C)c1 | 0.0113% [at 18.6 µM] (inactive) | –
N#CCCOCCOCCC#N | 0.0717% (inactive) | –
CC(C)COC(=O)CCCCC(=O)OCC(C)C | -0.0709% (inactive) | –
CCc1nccnc1C | 0.0189% (inactive) | –
Cc1ncc([N+](=O)[O-])n1CC(O)CCl (stereo not given) | -0.155% [at 18.6 µM] (inactive) | –
CCOc1ccc(NC(=O)OC(C)C)cc1OCC | 0.125% (inactive) | –
COc1cccc2sc(N)nc12 | -0.253% (inactive) | –
C[C@H](CCC(=O)O)[C@H]1CC[C@H]2[C@@H]3[C@H](O)C[C@@H]4C[C@H](O)CC[C@]4(C)[C@H]3C[C@H](O)[C@]12C | – | inactive
NCCc1ccn[nH]1 | 0.0074% [at 18.6 µM] (inactive) | –
O=P(O)(O)OCC(O)CO (stereo not given) | -0.0191% [at 46 µM] (inactive) | –
CCC1Nc2cc(Cl)c(S(N)(=O)=O)cc2S(=O)(=O)N1 (stereo not given) | -0.186% [at 46 µM] (inactive) | –
O=C(/C=C/c1ccccc1)NCCO | 0.114% [at 46 µM] (inactive) | –

Compound | fluorescence, % of fluorescein control | outcome
CCC(C)N (stereo not given) | -0.0464% (inactive) | –
CNC(=O)C(c1ccccc1)c1ccccc1 | -0.0742% (inactive) | –
CCCOCCOCCOCCO | 0.0812% (inactive) | –
O=[Si]=O | -0.0198% (inactive) | –
C=CCOc1c(Br)cc(C(C)(C)c2cc(Br)c(OCC=C)c(Br)c2)cc1Br | -0.0224% [at 46 µM] (inactive) | –
CCCCOC(=O)[C@@H](C)Oc1ccc(Oc2ccc(C(F)(F)F)cn2)cc1 | 0.0352% (inactive) | –
CCC(C)(CCC(C)C)C(=O)[O-].CCC(C)(CCC(C)C)C(=O)[O-].[Zn+2] (stereo not given) | 0.0315% (inactive) | –
CC(=O)OCC(=O)[C@@]1(O)[C@H](OC(C)=O)C[C@H]2[C@@H]3CCC4=CC(=O)C=C[C@]4(C)[C@@]3(F)[C@@H](O)C[C@@]21C | 0.0237% [at 46 µM] (inactive) | –
CC(C)COC(=O)COc1ccc(Cl)cc1Cl | -0.0806% (inactive) | –
CC(=O)c1ccc(OCC(=O)N2CCCCC2)cc1 | 0.0368% [at 46 µM] (inactive) | –
CN=C(NC#N)NCCSCc1csc(N=C(N)N)n1 | -0.176% [at 46 µM] (inactive) | –
C[Si]1(C)N[Si](C)(C)N[Si](C)(C)N1 | -0.0079% (inactive) | –
Cc1ccccc1C | -0.0044% [at 95.7 µM] (inactive) | –
O=c1cc(O)c(Cl)c[nH]1 | -0.114% [at 46 µM] (inactive) | –
CCC(CO)CO | -0.0343% (inactive) | –
COC(/C=C(\C)CCC=C(C)C)OC | -0.0789% (inactive) | –
CC(C)(CO)[C@@H](O)C(=O)NCCCO | -0.128% [at 46 µM] (inactive) | –
